Reference: PubChem BioAssay AID624136 (Broad Institute, 2012)
The campaign covered roughly 17,000 compounds. About 75 (0.4%) were called active.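 Rule for the calls: active = compounds whose four printed spots each glow above background more than chance allows, each with a p-value under 7%; inactive = the rest.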 The entries come from a sample that favours actives as a whole.

System: mutant tumor protein p53 (GST-tagged), Homo sapiens
Test: small molecules binding GST-tagged mutant p53 – biochemical, small molecule microarray, anti-GST fluorescence, primary screen (AID 624136)

outcome, inactive:
C[C@@H]1CN([C@H](C)CO)C(=O)c2cccc(NC(=O)Nc3ccc(F)cc3)c2O[C@@H]1CN(C)Cc1ccc(C(F)(F)F)cc1
O=C(NCc1cccnc1)c1cnn2c(C(F)F)cc(-c3ccccc3)nc12
CNC[C@H]1OCCCC[C@@H](C)Oc2ccc(NC(=O)c3ccncc3)cc2C(=O)N([C@H](C)CO)C[C@H]1C
Cn1nnc2cc(C(=O)N(CCO)c3ccccc3)ccc21
C[C@@H]1CN([C@@H](C)CO)C(=O)Cc2cc(NC(=O)Cc3cn(C)c4ccccc34)ccc2O[C@H]1CN(C)Cc1ccc(C(=O)O)cc1
Cc1noc(C)c1S(=O)(=O)Nc1cccc2c1O[C@H](CN(C)Cc1ccc(C(F)(F)F)cc1)[C@H](C)CN([C@@H](C)CO)C2=O
CC(=O)Nc1ccccc1-c1cn(CC(=O)N2CCOCC2)nn1
CCCN(C)C[C@@H]1OCCCC[C@H](C)Oc2ccc(NS(=O)(=O)c3ccc(C)cc3)cc2C(=O)N([C@H](C)CO)C[C@@H]1C
Cc1noc(C)c1NC(=O)Nc1ccc2c(c1)C(=O)N([C@@H](C)CO)C[C@H](C)[C@@H](CN(C)C)O2
C[C@@H]1CN([C@@H](C)CO)C(=O)c2cc(N(C)C)ccc2O[C@@H](C)CCCCO[C@@H]1CN(C)C(=O)CCC(F)(F)F
CC(C)NC(=O)Nc1ccc2c(c1)C(=O)N([C@H](C)CO)C[C@H](C)[C@@H](CN(C)C(=O)CCCN(C)C)OCCCC[C@@H](C)O2
Cc1noc(C)c1S(=O)(=O)Nc1ccc2c(c1)CC(=O)N([C@@H](C)CO)C[C@H](C)[C@H](CN(C)C(=O)Nc1ccccc1)O2
CC(C)NC(=O)N(C)C[C@@H]1OCCCC[C@@H](C)Oc2ccc(NC(=O)CCCN(C)C)cc2C(=O)N([C@@H](C)CO)C[C@@H]1C
COc1ccc(S(=O)(=O)Nc2ccc3c(c2)C(=O)N([C@@H](C)CO)C[C@@H](C)[C@H](CN(C)S(=O)(=O)c2cccs2)O3)cc1
COc1ccc(NC(=O)N(C)C[C@H]2Oc3ccc(NS(=O)(=O)c4ccc(C)cc4)cc3C(=O)N([C@@H](C)CO)C[C@H]2C)cc1
COc1ccc(C(=O)CCC(=O)Nc2cccnc2)c(OC)c1
C[C@H](CO)N1C[C@H](C)[C@H](CN(C)S(=O)(=O)c2cccs2)OCCCC[C@H](C)Oc2ccc(NC(=O)CCCN(C)C)cc2C1=O
CCOC(=O)c1c(CN2CCOCC2)nc2c3ccccc3ccn12
CS(=O)(=O)N(CC(=O)Nc1ccc(F)c(F)c1)c1ccccc1F
COC(=O)c1ccccc1NC(=O)Cc1coc2cc(C)cc(C)c12
COc1ccc(-c2nnc(SCC(=O)Nc3c(C)n[nH]c3C)n2-c2ccccc2)cc1OC
C[C@H]1CN([C@@H](C)CO)C(=O)Cc2cc(NC(=O)c3ccncc3)ccc2O[C@@H]1CN(C)C(=O)Nc1ccccc1
C[C@@H]1CCCCO[C@H](CN(C)Cc2ccc3c(c2)OCO3)[C@@H](C)CN([C@H](C)CO)C(=O)c2cc(N(C)C)ccc2O1
O=C1N(CCS(=O)(=O)c2ccccc2)Cc2ccccc2[C@H]2OC(c3ccc(OCCCO)cc3)=N[C@@]12CCS(=O)(=O)c1ccccc1
C[C@H](CO)N1C[C@H](C)[C@H](CN(C)C(=O)Nc2ccc(F)cc2)Oc2ccc(NC(=O)Cc3cn(C)c4ccccc34)cc2CC1=O
C[C@H](CO)N1C[C@H](C)[C@H](CN(C)S(=O)(=O)c2ccc(Cl)cc2)Oc2c(NS(C)(=O)=O)cccc2C1=O
C[C@@H]1CN([C@@H](C)CO)C(=O)c2cc(NC(=O)Cc3ccccc3)ccc2O[C@H]1CN(C)CC1CC1
C[C@H]1CN([C@@H](C)CO)C(=O)c2cc(NC(=O)NC3CCCCC3)ccc2O[C@@H]1CN(C)C(=O)Nc1cccc2ccccc12
COc1ccccc1-c1nnc(SCC(=O)Nc2ccccc2)o1
C[C@@H]1CN([C@H](C)CO)C(=O)c2cc(NS(=O)(=O)c3ccccc3)ccc2O[C@@H](C)CCCCO[C@H]1CN(C)C(=O)C1CCCCC1
Cc1ccc(S(=O)(=O)N(C)CC(=O)Nc2ccc(C#N)cc2)cc1
C[C@H]1CN([C@@H](C)CO)C(=O)c2cccc(NC(=O)Nc3cccc4ccccc34)c2O[C@@H]1CN(C)C(=O)NC1CCCCC1
C[C@H](CO)N1C[C@H](C)[C@H](CN(C)S(=O)(=O)c2cccs2)Oc2c(NS(=O)(=O)c3ccc(Cl)cc3)cccc2C1=O
O=C(C1=C[C@H](c2csc3ccccc23)C[C@H](OCc2ccc(CO)cc2)O1)N1CCCCC1
C[C@@H]1CN([C@H](C)CO)C(=O)Cc2cc(NC(=O)Nc3ccc(F)cc3)ccc2O[C@@H]1CN(C)Cc1ccc2c(c1)OCO2
C[C@@H]1CN([C@@H](C)CO)C(=O)Cc2cc(NS(=O)(=O)c3ccc(Cl)cc3)ccc2O[C@H]1CN(C)CC1CCCCC1
CNC[C@@H]1Oc2ncc(-c3ccc(F)cc3)cc2C(=O)N([C@H](C)CO)C[C@@H]1C
CCNc1nc(NCC)nc(OCC#N)n1
CO[C@@H]1[C@@H](OC(N)=O)[C@@H](O)C(Oc2ccc3c(O)c(NC(=O)c4ccc(O)c(CC=C(C)C)c4)c(=O)oc3c2C)OC1(C)C (stereo partly specified)
COc1ccc2ncnc(NCc3ccc4c(c3)OCO4)c2c1
COc1ccc(S(=O)(=O)Nc2ccc3c(c2)CC(=O)N([C@H](C)CO)C[C@H](C)[C@H](CN(C)Cc2ccc(C(F)(F)F)cc2)O3)cc1
C[C@H]1CN([C@@H](C)CO)C(=O)Cc2cc(NC(=O)NC3CCCCC3)ccc2O[C@H]1CN(C)S(=O)(=O)c1cccs1
COc1ccc(CN(C)C[C@H]2Oc3c(NC(=O)c4cnccn4)cccc3C(=O)N([C@H](C)CO)C[C@@H]2C)cc1
COc1cc(CCC(=O)O)oc(=O)c1
C[C@H](CO)N1C[C@H](C)[C@@H](CN(C)C(=O)Nc2ccc3c(c2)OCO3)Oc2ccc(NS(=O)(=O)c3ccc(Cl)cc3)cc2C1=O
Cc1ccccc1-c1nnc(SCC(=O)Nc2ccc(S(N)(=O)=O)cc2)n1C
CC(C)(C)c1cn2c3ccccc3nc2n1CCN1CCOCC1
CNC[C@H]1Oc2ccc(NS(=O)(=O)c3ccccc3)cc2CC(=O)N([C@H](C)CO)C[C@@H]1C
CC(C)NC(=O)Nc1ccc2c(c1)C(=O)N([C@@H](C)CO)C[C@@H](C)[C@H](CN(C)C)OCCCC[C@H](C)O2
NC(CC(=O)Nc1ccc(Cl)cc1)C(=O)O (stereo unspecified)
C[C@@H]1CN([C@@H](C)CO)C(=O)c2cccc(NC(=O)c3ccncc3)c2O[C@@H]1CN(C)CC1CC1
C[C@@H]1CN([C@@H](C)CO)C(=O)c2cccc(NS(=O)(=O)c3cn(C)cn3)c2O[C@@H]1CN(C)Cc1ccc(Cl)c(Cl)c1
COc1ccc(CN(C)C[C@H]2Oc3c(NC(=O)C4CCCCC4)cccc3C(=O)N([C@@H](C)CO)C[C@H]2C)cc1
CC(=O)Nc1ccc(NC(=O)CN(c2ccc(I)cc2)S(C)(=O)=O)cc1
CN(CCc1ccccn1)S(=O)(=O)c1ccc2c3c(cccc13)C(=O)N2
CNC[C@@H]1OCCCC[C@@H](C)Oc2ccc(NS(C)(=O)=O)cc2C(=O)N([C@H](C)CO)C[C@@H]1C
CCN1CCOC(CC(=O)Nc2ccc3c(c2)OCCO3)C1=O (stereo unspecified)
C[C@@H]1CN([C@H](C)CO)C(=O)c2cc(NC(=O)Cn3cnnn3)ccc2O[C@@H]1CN(C)CC1CC1
C[C@@H]1CN([C@@H](C)CO)C(=O)c2cc(NS(=O)(=O)c3ccccc3)ccc2O[C@@H](C)CCCCO[C@@H]1CN(C)S(=O)(=O)c1cccs1
O=C(Cn1cnc([N+](=O)[O-])n1)Nc1c(Cl)cccc1Cl
COc1ccc(CN(C)C[C@H]2Oc3c(NS(=O)(=O)c4ccc(Cl)cc4)cccc3C(=O)N([C@H](C)CO)C[C@H]2C)cc1
Cn1c(COc2ccccc2)nnc1SCc1nc2ccccc2c(=O)[nH]1
Cc1noc(C)c1NC(=O)N(C)C[C@H]1Oc2c(NC(=O)c3nc4ccccc4s3)cccc2C(=O)N([C@@H](C)CO)C[C@@H]1C
COc1ccc(CN(C)C[C@H]2Oc3c(NC(=O)NC4CCCCC4)cccc3C(=O)N([C@@H](C)CO)C[C@@H]2C)cc1
Cc1noc(C)c1NC(=O)N(C)C[C@@H]1OCCCC[C@@H](C)Oc2ccc(NC(=O)C3CCCCC3)cc2C(=O)N([C@H](C)CO)C[C@@H]1C
CC1(C)C[C@H](O)C[C@@]2(C)[C@H]1[C@H](O)C=C1COC(=O)[C@@]12O
C[C@@H]1CN([C@H](C)CO)C(=O)c2cccc(NC(=O)Nc3cccc4ccccc34)c2O[C@@H]1CN(C)C(=O)Nc1ccc(F)cc1
C[C@@H]1CC[C@]2(C(=O)O)CC[C@]3(C)C(=CCC4[C@@]5(C)CC[C@H](O)[C@](C)(C(=O)O)C5CC[C@]43C)C2[C@]1(C)O (stereo partly specified)
C[C@H]1CN([C@@H](C)CO)C(=O)c2cccc(NC(=O)Nc3ccccc3)c2O[C@@H]1CN(C)S(C)(=O)=O
COc1ccc(CN(C)C[C@H]2Oc3c(NC(=O)c4ccncc4)cccc3C(=O)N([C@H](C)CO)C[C@@H]2C)cc1
Cc1cc(C(=O)Nc2cccc3c2O[C@@H](CN(C)Cc2ccc(C(=O)O)cc2)[C@H](C)CN([C@@H](C)CO)C3=O)n(C)n1
